Laboratory results taken from ChEMBL document CHEMBL3433997, “St. Jude Leishmania screening dataset” (2016).

Tests used:
Assay type in all cases: functional
[1] = target: Solute carrier family 2, facilitated glucose transporter member 1 (Homo sapiens) (UniProt P11166); experiment: ST_JUDE_LEISH: Cytotoxicity at 2uM final concentration against transgenic Leishmania Mexicana promastigotes LmGLUT1 that are glucose transport deficient and complemented with the human glucose transporter GLUT1. Activity is measured by DNA content using SYBR green in vitro
[2] = target: Hexose transporter 1 (Plasmodium falciparum) (UniProt O97467); experiment: ST_JUDE_LEISH: Cytotoxicity at 2uM final concentration against transgenic Leishmania Mexicana promastigotes LmPfHT that are glucose transport deficient and complemented with the Plasmodium falciparum hexose transporter. Activity is measured by DNA content using SYBR green in vitro
[3] = target: Glucose transporter (Leishmania mexicana) (UniProt O61059); experiment: ST_JUDE_LEISH: Cytotoxicity at 2uM final concentration against transgenic Leishmania Mexicana promastigotes LmGT2 that are glucose transport deficient and complemented with the L. Mexicana glucose transporter 2. Activity is measured by DNA content using SYBR green in vitro

Solute carrier family 2, facilitated glucose transporter member 1 (Homo sapiens), sequence (P11166 whole entry): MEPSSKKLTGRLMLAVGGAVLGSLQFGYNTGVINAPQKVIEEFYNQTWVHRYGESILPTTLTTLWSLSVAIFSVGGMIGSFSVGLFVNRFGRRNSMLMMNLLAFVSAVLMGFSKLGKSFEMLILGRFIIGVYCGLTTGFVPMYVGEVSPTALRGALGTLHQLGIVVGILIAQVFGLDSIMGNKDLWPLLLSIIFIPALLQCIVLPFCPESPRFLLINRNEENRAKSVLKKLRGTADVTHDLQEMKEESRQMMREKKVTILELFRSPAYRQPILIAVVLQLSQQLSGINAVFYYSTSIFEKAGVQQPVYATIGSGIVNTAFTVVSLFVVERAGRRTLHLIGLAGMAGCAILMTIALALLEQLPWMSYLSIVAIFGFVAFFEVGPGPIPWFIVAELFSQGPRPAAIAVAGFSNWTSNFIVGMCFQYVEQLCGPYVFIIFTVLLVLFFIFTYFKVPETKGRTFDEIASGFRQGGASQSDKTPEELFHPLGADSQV

SMILES | inhibition [1] [%] | inhibition [2] [%] | inhibition [3] [%]
CC(C)c1sc(N2CCN(C)CC2)nc1C(=O)Nc1cccc2c1CCCC2 | 0.42 | 1.67 | 1.79
Cc1cc(-c2ccc(CNCc3ccsc3)cc2)ccc1S(=O)(=O)NCCN1CCCC1 | 61.3 | 21.9 | -0.36
CCCN1CCN(c2cc(NCC)c3c4c(onc24)-c2ccccc2C3=O)CC1 | 7.98 | 8.22 | 6.9
CC(C)c1ccc(NC(=O)Nc2ccc(CCNCCCc3ccccc3)cc2)cc1 | 0.62 | 0.01 | 0.36
CCc1cc(-c2onc(C)c2-c2cc3ccccc3o2)c(O)cc1OC | 1.25 | -1.2 | -0.24
N#Cc1ccc2c(c1)CCN(CCC1CCC(NC(=O)/C=C/c3cc(Br)cs3)CC1)CC2 (stereo unspecified) | 5.26 | 2.93 | -0.56
COc1ccc(CCNCC(O)COc2nccc3c(S(=O)(=O)N4CCCNCC4)cccc23)cc1OC (stereo unspecified) | -1.57 | -1.2 | -2.89
CO/C(=C\C=C\c1cc2cc(Cl)c(Cl)cc2[nH]1)C(=O)NC1CCN(CCNc2ccccc2)CC1 | -1.91 | -1.2 | 0.08
COc1ccc2nc(C)cc(Nc3ccc(Oc4ccc5ccccc5c4)c(Cl)c3)c2c1 | 7.14 | 7.63 | 1.45
Cc1nc(C)c(-c2ccc(S(=O)(=O)c3ccc(Cl)cc3)cc2)c(O)c1Br | 4.93 | 4.53 | 4.12
COc1ccc(NC(=O)CSc2nc(-c3ccccc3Cl)ns2)cc1 | 1.15 | -1.47 | -2.13
O=C(/C=C/c1ccc(Cl)c(Cl)c1)NCCCCCN1CCC(NC(=S)Nc2ccc(Cl)c(Cl)c2)CC1 | 4.99 | 5.09 | 3.5
COc1cc(C(=O)NC2CC(C)(C)N(C)C(C)(C)C2)ccc1-c1cc2cc(Cl)c(Cl)cc2[nH]1 | 1.97 | -1.54 | 2.48
Cc1cc(N2CCCCC2)nc2ccc(NC(=O)c3cccc([N+](=O)[O-])c3)cc12 | 4.97 | 4.4 | 6.58
C[C@H](Cc1ccc(OCCNC[C@H](O)c2cccc(Cl)c2)cc1)NC[C@H](O)c1ccc(Cl)c(Cl)c1 | 2.67 | 1.89 | 3.19
Cc1ccccc1C1CCN(C2CCC(NC(=O)c3cncc(-c4ccccc4)c3)CC2)CC1 (stereo unspecified) | 6.15 | 6.33 | 3.53

SMILES | inhibition [1] [%] | inhibition [2] [%] | inhibition [3] [%]
O=C(Nc1ccc(C(F)(F)F)cc1)c1ccc(S(=O)(=O)NC2CCN(CC3CCCCC3)C2)cc1 (stereo unspecified) | -3 | 1.05 | -3.85
Fc1cccc(Cn2ncc3cc(Nc4ncnc5sc(C#Cc6ncc[nH]6)cc45)ccc32)c1 | -0.74 | 1.74 | -0.29
CN(C)CCN(C)Cc1ccc(-c2ccc(NS(=O)(=O)c3cccc4cccnc34)cc2)cc1 | 9.5 | 9.32 | 3.58
CCNc1cc(C)nc(Nc2ccc(NC(=O)c3ccc(OC)c(OC)c3)cc2)n1 | 5.48 | 1.84 | 2.34
COc1cccc(C(=O)OC2=C3CCC(=O)C3(C)CCC2=O)c1 (stereo unspecified) | 5.35 | 4.65 | 6.31
COc1cc(NC(=O)c2ccc3c(=O)n(Cc4ccccc4)c(=S)[nH]c3c2)cc(OC)c1OC | 5.79 | 7.58 | 7.73
Cc1cc(Nc2c(C(N)=O)cnc3cc(-c4ccoc4)ccc23)ccc1N1CCN(C)CC1 | -1.39 | -0.31 | -0.69
COc1ccc(Nc2ncc3c(-c4cccc(NC(=O)Cc5cccnc5)c4)c[nH]c3n2)cc1OC | -2.6 | -0.55 | -1.58
CC(C)CCN1CCCN(Cc2cccc(NC(=O)c3ccc(Cl)c(Cl)c3)c2)CC1 | -1.69 | -1.38 | -3.74
Cc1ccc2[nH]c3c(c2c1)CC(C(=O)NCCC(C)C)NC31CCN(Cc2ccccc2)CC1 (stereo unspecified) | 0.11 | -3.4 | 0.79
CCNc1cc(C)nc(Nc2ccc(NS(=O)(=O)c3ccccc3)cc2)n1 | 17.8 | 11 | 5.64
COc1ccc(CN(C)CCOc2ccc(NC(=O)c3cccc4c(=O)cc(-c5ccccc5)[nH]c34)cc2)cc1OC | 0.9 | 0.96 | 1.24
COc1ccc(C(=O)NCC(C)(C)c2nc(-c3ccc(Cl)c(O)c3)c(-c3ccncc3)[nH]2)cc1OCCN(C(C)C)C(C)C | -1.11 | -0.86 | -1.98
O=C(Nc1ccccc1)N(Cc1ccc(-c2ccc(CNCc3ccc4c(c3)OCO4)cc2)cc1)C1CCN(Cc2ccccc2)CC1 | 0.62 | -0.02 | -6.42
COc1cccc(-c2csc(C(=O)NCC3CCN(Cc4ccc(C(C)C)cc4)C3)c2)c1 (stereo unspecified) | -0.64 | -1.41 | 0.03
CS(=O)(=O)c1ccc(CCNCc2ccc(-c3ccc(CN(C(=O)C4CC(=O)c5ccccc54)C4Cc5ccccc5C4)cc3)nc2)cc1 (stereo unspecified) | 1.52 | -0.58 | -0.89
